Only some compounds are listed: those with a hit (about 28% of all), similar ones and a draw of the others.
CYP2C19 activ = human CYP2C19 activators, primary screen, biochemical, luminescence; recombinant CYP2C19, luciferin-H EGE luminescence; stronger effect = higher value; 0 = fully inhibited enzyme, 1 = untreated enzyme; activation factor at 5 µM; 96,000 tested, under 10 active;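 active = activation factor of at least 2 at 5 µM in the primary screen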
Target sequence (P33261 whole entry, looked up): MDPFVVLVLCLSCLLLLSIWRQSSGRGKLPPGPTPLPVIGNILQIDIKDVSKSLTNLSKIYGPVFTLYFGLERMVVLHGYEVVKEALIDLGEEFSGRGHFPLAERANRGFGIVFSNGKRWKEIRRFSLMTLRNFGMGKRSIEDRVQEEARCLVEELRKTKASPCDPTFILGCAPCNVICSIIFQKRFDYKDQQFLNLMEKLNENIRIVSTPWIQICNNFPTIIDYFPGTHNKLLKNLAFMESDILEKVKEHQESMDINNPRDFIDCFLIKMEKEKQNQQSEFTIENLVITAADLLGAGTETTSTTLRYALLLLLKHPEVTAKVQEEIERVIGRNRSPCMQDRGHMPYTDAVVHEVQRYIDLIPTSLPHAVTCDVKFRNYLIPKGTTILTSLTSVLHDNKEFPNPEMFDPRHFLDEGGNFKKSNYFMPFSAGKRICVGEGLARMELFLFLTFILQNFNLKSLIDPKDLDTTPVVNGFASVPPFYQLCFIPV
CYP2C9 inhib = blockers of cytochrome P450 2C9 activity – biochemical, luminescence, ADME assay, primary screen | P11712 | CYP2C9 Supersomes, luciferin-H conversion | inhibition, % at 5 µM | 20% of 96,000 active;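 active = blocking of liver enzyme CYP2C9 beyond about 50% at 5 µM, limit read from the data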
PTK2B oligo ant = antagonists of Pyk2 self-association, primary screen, Q293 cells, FERM NanoBiT luminescence, HTS; z-score (the deposit names both 25 µM and 10 µM); 0.83% of 99,000 active; stronger effect = lower value; Protein-tyrosine kinase 2-beta (Homo sapiens), Q14289;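 active = Z-score of -3 or lower, scaled per plate to the spread of control and sample wells; inactive = z-score above -3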;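 note: negative z-score means lost luminescence so less FERM oligomerization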
CYP2C9 act = human CYP2C9 activators, primary screen, biochemical, luminescence; activation factor at 5 µM; 1.4% of 96,000 active; recombinant CYP2C9, luciferin-H conversion; stronger effect = higher value; factor 1 = untreated enzyme, 0 = blocked; Cytochrome P450 2C9 (Homo sapiens), P11712;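 active = activation factor of 2 or more for CYP2C9 at a 5 µM dose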
CYP2C19 inhib = blockers of cytochrome P450 2C19 activity – biochemical, luminescence, ADME assay, primary screen | inhibition, % at 5 µM | P33261 | 21% of 96,000 active | CYP2C19 Supersomes, luciferin-H EGE luminescence, 30 min;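 active = CYP2C19 inhibition above a set limit at 5 µM in the primary screen, cut at about 50% in these data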
Each line names hits and unclear results; the compound was inactive in the other large screens.

Cc1ccc(C2CC(c3ccc(C)cc3)n3nc(N)nc3N2)cc1 (stereo not drawn)	none (no result: PTK2B oligo ant)
NC1=NC(c2cccc(O)c2)n2c(nc3ccccc32)N1 (stereo not drawn)	none
COc1ccc(C(=O)CSc2nc3cccnc3n2C)cc1	none (no result: CYP2C19 activ, CYP2C9 inhib, CYP2C9 act, CYP2C19 inhib)
O=C(COc1ccc(Br)cc1)N(Cc1ccccc1)c1ccccn1	none (no result: CYP2C19 activ, CYP2C9 inhib, CYP2C9 act, CYP2C19 inhib)
CCCCn1c(NC(=O)c2ccccc2)nc2ccccc21	CYP2C9 inhib 73.4, CYP2C19 inhib 60.8
O=C(NCc1ccco1)c1ccc(Br)s1	CYP2C19 inhib 70
CC1Cc2cc(-c3csc(NC(=O)Cc4cccs4)n3)ccc2N1S(C)(=O)=O (stereo not drawn)	CYP2C9 inhib 91.8, PTK2B oligo ant -3.12, CYP2C19 inhib 77.0
O=C1COc2ccc(C(=O)c3ccccc3)cc2CN1	none
NC(=O)CSc1nnc(Cc2cccs2)n1C1CCCCC1	none
CCc1nnc(NC(=O)CSc2nnc(Cc3cccn3C)n2C)s1	none (no result: PTK2B oligo ant)
Cc1ccc2nc(NC(=O)CCn3c(=O)sc4ccccc43)sc2c1	CYP2C9 inhib 58 (no result: PTK2B oligo ant)
O=C(c1ccc(Br)o1)N1CCN(c2ccccc2F)CC1	CYP2C19 inhib 92
O=C1c2ccsc2SCCN1Cc1ccc(Cl)cc1	CYP2C19 inhib 57.7
CCCN(CCC)CCNC(=O)CS(=O)Cc1nc(-c2ccc(C)cc2)oc1C (stereo not drawn)	none
COc1ccc(C2C(C#N)=C(N)N(c3sc4c(c3C#N)CCCC4)C3=C2C(=O)CC(C)(C)C3)cc1OC (stereo not drawn)	CYP2C9 inhib 86, CYP2C19 inhib 62
CCCCOC(=O)c1ccc(OC(=O)c2cccnc2)cc1	none
CCOC(=O)c1c(NC(=O)OC)sc(C(=O)N(C)C)c1C	CYP2C9 inhib 53.5
Cn1c(Cn2c(=O)sc3ccccc32)nnc1SCc1ccccc1F	CYP2C19 inhib 52.3 (no result: PTK2B oligo ant)
Cc1ccc(-c2noc(CSc3nnc(Cc4ccccc4)n3-c3cccc(C)c3)n2)cc1	CYP2C19 inhib 82.4
CCCS(=O)(=O)N1CCCC(C(=O)NCCc2ccc(OC)c(OC)c2)C1 (stereo not drawn)	none
CC(NC(=O)c1ccc(CS(=O)(=O)c2ccc(Cl)cc2)o1)c1ccc2c(c1)OCCO2 (stereo not drawn)	CYP2C9 inhib 73.7
CC(C)[C@@H](C(=O)OCC(=O)Nc1ccc2c(c1)OCO2)N1C(=O)c2ccccc2C1=O	CYP2C19 inhib 58.3
CCC(c1nnnn1C(C)(C)C)N1CCN(c2cc(Cl)ccc2C)CC1 (stereo not drawn)	CYP2C9 inhib 79.4
O=C(CSc1nc2ccccc2[nH]1)Nc1c(F)cccc1F	CYP2C19 inhib 51
Cc1nnc(-c2cnn(-c3ccccc3)c2N)n1Cc1ccc(F)cc1	none
Cc1sc2nc(CSCC(=O)Nc3ccccc3C#N)[nH]c(=O)c2c1C	none (no result: CYP2C19 activ, CYP2C9 inhib, CYP2C9 act, CYP2C19 inhib)
Cc1noc(C)c1S(=O)(=O)N(CC(=O)NCc1ccc2c(c1)OCO2)c1ccc(C(C)C)cc1	CYP2C19 inhib 63.3 (no result: PTK2B oligo ant)
Cc1ccc(-c2nc(CS(=O)CC(=O)NCCCN3CC(C)CC(C)C3)c(C)o2)cc1 (stereo not drawn)	none (no result: PTK2B oligo ant)
CCCCOC(=O)c1ccc(NC(=O)c2cnccn2)cc1	none
COc1cccc(-c2nc(-c3ccc4c(c3)-c3ccccc3S4(=O)=O)c(-c3ccccc3)[nH]2)c1OC	none (no result: CYP2C19 activ, CYP2C9 inhib, CYP2C9 act, CYP2C19 inhib)
CCc1ccc(C(C)NC(=O)/C(C#N)=C\c2cn[nH]c2-c2ccccc2)cc1 (stereo not drawn)	none
COc1c(F)c(F)c(C(=O)Nc2ccccc2N2CCN(C(C)=O)CC2)c(F)c1F	none
Cc1cccc(NS(=O)(=O)c2cccc3nsnc23)c1	CYP2C19 inhib 76.4
Cc1cc(N)n(-c2ccccc2)n1	none
COc1cccc(OC)c1-c1nn2c(-c3cc(-c4ccccc4)n[nH]3)nnc2s1	CYP2C9 inhib 57.0, PTK2B oligo ant -3.1, CYP2C19 inhib 55.9
Cc1ccc(OC(F)F)c(NC(=O)Nc2cccc(C(F)(F)F)c2)c1	none
CC(=O)C1=C(O)C(=O)N(CCc2c[nH]c3ccccc23)C1c1ccc(O)cc1 (stereo not drawn)	CYP2C9 inhib 53
Cc1ccc(N=C(NOC(=O)c2ccccc2)c2nonc2N)c(C)c1	none
COc1ccc(NC(=O)CCNC(C)=O)cc1NS(=O)(=O)c1ccc(F)cc1	CYP2C19 inhib 52
CCOCCCNS(=O)(=O)c1ccc(NC(=O)c2ccccc2)cc1	none
COC(=O)c1cccnc1N1CCN(c2ccccc2F)CC1	CYP2C19 inhib 82
Cc1ccc(N(C(=O)CCC(=O)Nc2cc(C)on2)C(C(=O)NC2CCCC2)c2ccncc2)cc1 (stereo not drawn)	CYP2C9 inhib 69.4, CYP2C19 inhib 64.0
O=C(CCC(=O)c1ccc(F)cc1)Nc1cccnc1	none (no result: CYP2C19 activ, CYP2C9 inhib, CYP2C9 act, CYP2C19 inhib)
COC(=O)C1=[N+]([O-])OC(C(=O)OC)C1c1c[nH]c2ccccc12 (stereo not drawn)	none
N#C/C(=C\c1ccc[nH]1)C(=O)NC1CC1	none
CCOC(=O)c1c(C)[nH]c(C(=O)NNC(=O)c2ccccc2)c1C	none
O=C(/C=C/c1ccccc1)NC(NC(=S)Nc1ccc(Cl)cc1)C(Cl)(Cl)Cl (stereo not drawn)	CYP2C9 inhib 70
O=C(Cn1cnc2c(nnn2-c2ccccc2)c1=O)NCCc1ccccc1	none (no result: PTK2B oligo ant)
Cc1ccccc1-n1c(C)nnc1SCc1cc(=O)oc2ccc3ccccc3c12	none (no result: CYP2C19 activ, CYP2C9 inhib, CYP2C9 act, CYP2C19 inhib)
Cc1ccc(C(c2nnnn2CC2CCCO2)N2CCN(c3cccc(C)c3C)CC2)cc1 (stereo not drawn)	CYP2C9 inhib 69.7, PTK2B oligo ant -3.44
O=C(NCCC1=CCCCC1)C1CCCN(c2nc3ccccc3o2)C1 (stereo not drawn)	CYP2C9 inhib 51
Cc1cc(C)nc(-n2nc(C)cc2NC(=O)CN2CCCC(C)C2)n1 (stereo not drawn)	none
CCn1c(CNc2ccc(F)cc2)nnc1SCC(=O)Nc1ccc(OC)cc1OC	CYP2C19 inhib 50
c1ccc(Cn2c(CN3CCCC3)nc3ccccc32)cc1	CYP2C19 inhib 57.9
C=CCn1c(COc2ccc(Cl)cc2)nnc1SCC(=O)N/N=C/c1ccccc1	none
Cc1cccc2sc(NC(=O)c3ccc(Cl)s3)nc12	none (no result: PTK2B oligo ant)
O=c1c2ccccc2nc(-c2ccco2)n1Cc1ccccc1	none
COc1cc(NC(=O)c2csc3c2CCCC3)ncn1	none
CC1(C)CC(=O)C2=C(C1)OC(N)=C(C#N)C2c1ccsc1 (stereo not drawn)	CYP2C19 inhib 63
CCOC(=O)c1ccc(S(=O)(=O)N2CCN(CC(=O)NC(=O)NC(C)(C)C)CC2)cc1	CYP2C9 inhib 72.4
Cc1ccc(C2CC(c3ccccc3)=NN2C(=O)CSc2nnc(-c3ccncc3)n2C)o1 (stereo not drawn)	none (no result: CYP2C19 activ, CYP2C9 inhib, CYP2C9 act, CYP2C19 inhib)
